Source: PubChem BioAssay (National Center for Advancing Translational Sciences (NCATS))
This is a sample that favours compounds with a hit; in the whole collection about 14% have one here.
NS1 function inh – qHTS Assay for Inhibitors of Influenza NS1 Protein Function; AID 2326, 2010; hit rate 0.4% among 270,000; Potency, µM (highest dose often 46.1 µM); calls by dose curve; also: actives are rising curves; nearly all actives have a fitted effect of over 50% in size
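Growth recovery, yeast-based: influenza A NS1 expressed in S. cerevisiae causes slow growth, and suppressors are detected by OD600. The parent strain without NS1 is used as positive control.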
LmPK inh – qHTS Assay for Inhibitors of Leishmania Mexicana Pyruvate Kinase (LmPK); Q27686; purified LmPK, Kinase-Glo ATP luminescence, 1 h; Potency, µM (highest dose often 57.5 µM), hits mostly inhibitors; hit rate 0.37% among 290,000; AID 1721, 2009
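In 50 mM imidazole pH 7.2 with 7 mM MgCl2, LmPK (0.1 nM) turned over PEP (0.5 mM) and ADP (0.1 mM) for 1 h at room temperature. Luciferase read-out of ATP.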
Shiga inhibitor – A qHTS for Small Molecule Inhibitors of Shiga Toxin | Vero cells, Shiga toxin protein synthesis inhibition reporter | inhibition, % at 38.7 µM | hit rate 9.2% among 290,000; in the data active = inhibition mostly above about 28%, no sharp cut-off; inactive = mostly below about 43%
Cycloheximide cs – Cycloheximide Counterscreen for Small Molecule Inhibitors of Shiga Toxin. cell reporter, cycloheximide protein synthesis inhibition counterscreen. max response, %. hit rate 12% among 300,000; in the data active = max response mostly above about 13%, no sharp cut-off; inactive = mostly below about 14%; also: read at 38.3 µM for the half of the compounds with a filed dose
FBPA Giardia inh – qHTS Assay for Inhibitors of Fructose-1,6-bisphosphate Aldolase from Giardia Lamblia. purified Giardia FBPA. A8B2U2. Potency, µM (top dose mostly 59.6 µM), actives largely listed as inhibitors. hit rate 0.71% among 290,000; also: nearly all actives have a fitted effect of over 55% in size
Target sequence (A8B2U2 whole entry, looked up): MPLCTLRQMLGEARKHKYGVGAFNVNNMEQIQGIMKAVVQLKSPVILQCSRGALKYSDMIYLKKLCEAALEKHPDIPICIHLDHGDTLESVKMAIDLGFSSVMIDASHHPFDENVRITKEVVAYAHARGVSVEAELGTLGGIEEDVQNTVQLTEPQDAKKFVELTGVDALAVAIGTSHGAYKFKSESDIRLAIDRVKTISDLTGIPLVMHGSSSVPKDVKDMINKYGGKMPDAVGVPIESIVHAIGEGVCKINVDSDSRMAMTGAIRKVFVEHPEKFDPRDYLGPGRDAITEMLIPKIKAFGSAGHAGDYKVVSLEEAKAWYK
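Giardia FBPA (40 nM reagent) was preincubated 10 min at RT with compound (up to 57.5 uM final), then substrate plus GAPDH/TPI/NAD/arsenate coupling system with diaphorase/resazurin was added; resorufin fluorescence (525/598 nm) was read after 20 min.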
Of the large screens only hits and unclear results are named; the others gave an inactive call. Unless noted, calls follow the shape of the dose curve; as a rule, active = well fitted curve in the direction sought with a large enough effect; inconclusive = small, poorly fitted or top-dose-only effect, or another doubt; inactive = no such curve, though single readings can be large; an effect the other way counts as inactive or inconclusive.

Cc1ccc(CC(=O)N2CCOCC2)cc1	none
O=C(Nc1ccc(Cl)cc1)Nc1nnc(-c2ccncc2)s1	none
O=C(CSc1nnc(-c2ccc3c(c2)OCCO3)o1)NC1CCCCC1	none
Cc1cccc(Cn2ccc(NC(=O)c3cccnc3)n2)c1	none
Cc1cc(C)c(S(=O)(=O)N2CCOC2CNC(=O)C(=O)NCCCn2ccnc2)c(C)c1 (configuration not stated)	none
Cc1cc2n(n1)SC(Nc1ccccc1)N2 (configuration not stated)	Cycloheximide cs 32 (no result: FBPA Giardia inh)
COc1ccc(C(=O)/C=C/Nc2cc(C)on2)cc1	Shiga inhibitor 64.7, Cycloheximide cs 47.1
COc1cccc(CNc2nc3ccccc3n2CCN2CCCCC2)c1OC	none
Cc1ccc(/C(N)=N/OC(=O)Cc2ccccc2)cc1	Shiga inhibitor 54, Cycloheximide cs 53
CCC1=C(OC(=O)N(CC)CC)N2C(=O)OC(=NCCOC)[C@]2(C)[C@H]2C1=CC[C@H]1C(=O)NC(=O)[C@H]12	none (no result: NS1 function inh, LmPK inh, Shiga inhibitor, Cycloheximide cs)
O=C(N/N=C/c1c(Cl)cccc1Cl)c1ccc(F)cc1	none
CC(=O)Oc1ccc(C(=O)Cc2ccc3ccccc3n2)c(O)c1C	Shiga inhibitor active, Cycloheximide cs 26
COc1ccccc1C(=O)NNC(=O)c1cccc([N+](=O)[O-])c1	Shiga inhibitor 61, Cycloheximide cs 32
CCOC(=O)c1ccc(N=Cc2nc(-c3ccccc3)oc2OC(C)=O)cc1	none
Nc1nc(N)c(Cn2ccnc2)c(=O)[nH]1	none (no result: LmPK inh, Shiga inhibitor, Cycloheximide cs, FBPA Giardia inh)
CCC(C)NC(=O)c1ccccc1-c1ccccc1C(=O)NC(C)CC (configuration not stated)	none
O=C(CCn1nc(-c2ccc(Cl)cc2)ccc1=O)N1CCN(c2ccc(F)cc2)CC1	none
Cc1cc(=O)oc2c(N)c(O)ccc12	Shiga inhibitor 37.6
C/C(=N\NC(=O)c1ccc([N+](=O)[O-])cc1)c1cccc([N+](=O)[O-])c1	none (no result: NS1 function inh)
O=[N+]([O-])c1ccc(CS(=O)(=O)c2ncn[nH]2)cc1	FBPA Giardia inh inconclusive
Cc1cc(C)c2c(CN3CCN(CCO)CC3)cc(=O)oc2c1	Shiga inhibitor 57, Cycloheximide cs 72
CN(Cc1ccco1)c1nc(-c2ccoc2)nc2ccccc12	none (no result: NS1 function inh, LmPK inh, Shiga inhibitor, Cycloheximide cs)
CCOC(=O)c1cc2c(=O)c3cc(C)ccc3oc2nc1C	Shiga inhibitor 52, Cycloheximide cs 40
C=CCn1c(COc2ccc(OC)cc2)nc2ccccc21	Cycloheximide cs 44.2
CC(C)C(=O)Nc1ccc(NC(=S)NC(=O)c2ccccc2F)cc1	Cycloheximide cs 15
NC(=O)c1ccsc1NC(=O)CSc1ccccc1F	Cycloheximide cs 36
Cn1ccsc1=NC(=O)c1ccc(Cl)cc1	Shiga inhibitor 113, Cycloheximide cs 39
CN(C)c1ccc(/C=C/c2nnnn2-c2ccccc2)cc1	Shiga inhibitor 108.4, Cycloheximide cs 60.6
COc1ccc2c(c1OC)C(=O)N(c1cccc(NC(C)=O)c1)C2	Cycloheximide cs 23.3
CCOC(=O)C1CCCN(S(=O)(=O)c2ccc3c(c2)N(C(C)=O)CCO3)C1 (configuration not stated)	none
Cc1csc(NC(=O)c2ccc(S(=O)(=O)N3CCN(C)CC3)cc2)n1	Shiga inhibitor 58.1, Cycloheximide cs 31.9
Cc1cc(-c2ccc(Cl)cc2)c2cnn(C(C)C)c2n1	Cycloheximide cs 29.6
CCOC(=O)c1c(C)oc2c1C(=O)c1ccccc1C2=O	Shiga inhibitor 50, Cycloheximide cs 30, FBPA Giardia inh inconclusive
CC(=O)c1ccc(OC(=O)c2cccs2)cc1	none
Cc1ccsc1/C=N/NC(=O)c1ccc(-n2cccc2)cc1	Shiga inhibitor 66, Cycloheximide cs 33
O=C(CNC(=O)c1cccs1)N/N=C/c1cccc(Cl)c1	none (no result: FBPA Giardia inh)
Cc1ccc(OCCn2ncc3ccccc3c2=O)c(C)c1	Cycloheximide cs 15
O=C(NNC(=O)C1CC=CCC1C(=O)O)c1cccs1 (configuration not stated)	none
O=C(NC(=S)NC1CCS(=O)(=O)C1)c1ccccc1 (configuration not stated)	none (no result: FBPA Giardia inh)
CCN(Cc1ccccc1)C(=O)Cc1c[nH]c2ccccc12	none
CC1CCN(CC(=O)c2ccc3c(c2)OCCO3)CC1	FBPA Giardia inh inconclusive (no result: NS1 function inh)
CC(=O)N1CCC2(CCCN(c3ccccc3)C2)CC1	none (no result: NS1 function inh, LmPK inh, Shiga inhibitor, Cycloheximide cs)
Cc1cc(CNC(=O)[C@@H]2C[C@H]2[C@@H](NP(=O)(c2ccccc2)c2ccccc2)c2ccccc2)nn1C	none (no result: NS1 function inh, LmPK inh, Shiga inhibitor, Cycloheximide cs)
Cc1ccc[n+](CC(=O)Nc2ccc([N+](=O)[O-])cc2)c1	none (no result: Shiga inhibitor)
Nc1ccc2nc(-c3ccccc3)[nH]c2c1	LmPK inh 14µM, Shiga inhibitor 126, Cycloheximide cs 36
Cc1ccc(C(=O)N/N=C/c2ccc(-c3cccc(C(F)(F)F)c3)o2)cn1	none
C/C(=N\Nc1nc(N)cc(Cl)n1)c1cccc([N+](=O)[O-])c1	Shiga inhibitor 74.7, Cycloheximide cs 37.1
COC(=O)c1ccc(COc2ccc(/C=N/Nc3cccc(C(=O)O)c3)cc2)cc1	Shiga inhibitor 108.8, Cycloheximide cs 83.8
O=C(Nc1ccccc1)Nc1nnc(-c2ccccc2)o1	none
O=C(Nn1cnc2ccccc2c1=O)c1ccccc1Cl	Cycloheximide cs 16.9
COc1ccc(NC(=O)c2ccc(S(=O)(=O)N(C)C)cc2)cc1	none
CCCC1Oc2ccccc2C(=O)N(CC(=O)c2ccc3c(c2)OCCO3)C1=O (configuration not stated)	Cycloheximide cs 21 (no result: FBPA Giardia inh)
Cc1nnc(SCC(=O)Nc2ccccc2NC(=O)CSc2nnc(C)s2)s1	none
Oc1oc(-c2ccco2)nc1C=Nc1ccccc1	Shiga inhibitor 98.6, Cycloheximide cs 19.4
Cc1ccc(CSCC(=O)Nc2ccccc2)cc1	Shiga inhibitor 26, Cycloheximide cs 32
Nc1c(C(=O)O)cnc2c(-c3ccc(Cl)cc3)cnn12	LmPK inh inconclusive, Cycloheximide cs 26.9, FBPA Giardia inh inconclusive (no result: NS1 function inh)
O=C(CN1C(=O)c2ccccc2C1=O)c1ccccc1	none
CC(C)C(=O)c1ccc(O)c(O)c1	none
COc1ncc2nc(-c3cccs3)c(=O)n(C)c2n1	none (no result: NS1 function inh, LmPK inh, Shiga inhibitor, Cycloheximide cs)
CCC(=O)Nc1ccc(N2CCCCC2)cc1	Cycloheximide cs 37.1
CCCn1c(-c2ccc(F)cc2)nc2c(NCCCN(C)C)nc(C)nc21	none (no result: NS1 function inh, LmPK inh, Shiga inhibitor, Cycloheximide cs)
Fc1ccc(-c2nnc(NC3=NCCCCC3)o2)cc1	LmPK inh 16µM
COc1ccc(C(=O)/C=C/c2ccc3c(c2)OCCO3)cc1	Shiga inhibitor 92, Cycloheximide cs 31
